Assay results taken from PubChem BioAssay.
Activity calls are given as the source filed them.

Molecular target: NADPH oxidase 4 (Homo sapiens) (UniProt Q9NPH5)
Experiment: compounds shifting NOX4 Amplex Red fluorescence – cell-based, HEK293-NOX4, tetracycline-induced, NOX inhibitor project, primary screen (AID 1160)
Conditions: HEK293-NOX4, Amplex Red H2O2 fluorescence, 45 min; higher = more signal, called active from +8 up or from −8 down

Sequence of NADPH oxidase 4 (Homo sapiens) (Q9NPH5 whole entry, looked up): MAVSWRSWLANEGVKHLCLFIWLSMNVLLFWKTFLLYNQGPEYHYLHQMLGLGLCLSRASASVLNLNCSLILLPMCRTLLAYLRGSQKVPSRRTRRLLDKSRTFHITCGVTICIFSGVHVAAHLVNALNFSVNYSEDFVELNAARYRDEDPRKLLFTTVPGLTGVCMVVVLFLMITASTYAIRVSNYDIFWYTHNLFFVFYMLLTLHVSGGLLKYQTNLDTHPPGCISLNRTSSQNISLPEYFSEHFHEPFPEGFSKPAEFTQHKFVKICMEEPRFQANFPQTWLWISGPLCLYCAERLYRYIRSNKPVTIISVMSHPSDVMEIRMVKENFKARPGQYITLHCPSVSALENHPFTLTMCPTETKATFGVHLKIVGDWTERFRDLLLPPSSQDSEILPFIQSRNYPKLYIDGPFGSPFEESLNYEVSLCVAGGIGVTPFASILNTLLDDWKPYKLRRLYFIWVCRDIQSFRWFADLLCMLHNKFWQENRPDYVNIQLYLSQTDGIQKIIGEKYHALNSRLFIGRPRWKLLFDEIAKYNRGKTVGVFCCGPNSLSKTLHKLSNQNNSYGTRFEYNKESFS

SMILES | z-score
COc1ccc([Si](C)(C)[C@H]2[C@H](CC(=O)N3CCC[C@H]3CO)O[C@@]3(C(=O)N(C)c4ccccc43)[C@@H]2C)cc1 | 1.46 (inactive)
C=CC[C@H](OC(=O)Nc1ccc(SC)cc1)c1ccc(O)c(F)c1 | -2.66 (inactive)
Cc1ccc(S(=O)(=O)N2[C@@H](c3ccccc3)C(C(=O)O)=CC[C@H]2c2ccc(F)cc2)cc1 | 0.605 (inactive)
COC(=O)C(CC#Cc1ccc2c(c1)[C@]1(C(=O)N2)[C@H](C(N)=O)[C@H]2C(=O)O[C@H](c3ccccc3)[C@H](c3ccccc3)N2[C@@H]1c1ccccc1OCCO)C(=O)OC | 0.723 (inactive)
O=C1OC[C@@H](c2ccccc2)n2cc(/C=C/c3ccccc3)cc21 | 0.618 (inactive)
CN1C(=O)C2C(C1=O)C1C=C(CCCO)C2C(C2CC2)N1C (centres undefined) | -0.274 (inactive)
COC(=O)[C@@]1(Cc2ccc(F)cc2)[C@H]2c3cc(C(=O)N(C)C)n(Cc4cccc5ccccc45)c3C[C@H]2CN1C(=O)c1ccccc1 | -3.8 (inactive)
C[N+](C)(C)CCCC[C@@H]1NC(=O)[C@H]2C[C@@H](C(=O)O)[C@@H](c3ccc(O)cc3)N2C1=O | -1.23 (inactive)
C=CCN1C(=O)[C@]2(O[C@H](CCO)[C@@H]([Si](C)(C)c3ccc(OC)cc3)[C@@H]2C)c2cc(N3C(=O)c4ccccc4Oc4ccccc43)ccc21 | 0.945 (inactive)
COc1cc2c(cc1OC)CN(C(=O)[C@@H]1[C@H]3C(=O)O[C@H](c4ccccc4)[C@H](c4ccccc4)N3[C@H](c3ccc(O)cc3)[C@@]13C(=O)Nc1ccc(C#CC4=CCCCC4)cc13)CC2 | 1.03 (inactive)
COc1ccc([Si](C)(C)[C@@H]2[C@@H](CC(=O)N3CCC[C@H]3CO)O[C@]3(C(=O)N(Cc4cccc(N5C(=O)c6cccc7cccc5c67)c4)c4ccccc43)[C@H]2C)cc1 | 1.31 (inactive)
O=C1O[C@@H](c2ccccc2)[C@@H](c2ccccc2)N2[C@@H](c3ccccc3OCCO)[C@]3(C(=O)Nc4ccc(C#CC5(O)CCCCCC5)cc43)[C@@H](C(=O)N3CCCCCCC3)[C@H]12 | -0.596 (inactive)
COc1ccc(NN2C(C(O)c3ccccc3)C=CC3C(=O)N(C4CCCCC4)C(=O)C32)cc1 (centres undefined) | -2.65 (inactive)
COC(=O)[C@@]1(Cc2ccc(F)cc2)[C@H]2c3cc(C(=O)N4CCCC4)n(C[C@H](O)CO)c3C[C@H]2CN1C(=O)c1ccccc1 | -0.364 (inactive)

Molecular target: NADPH oxidase 5 (Homo sapiens) (UniProt Q96PH1)
Experiment: compounds shifting NOX5 Amplex Red fluorescence – cell-based, HEK293-NOX5, NOX inhibitor project, primary screen (AID 1161)
Conditions: HEK293-NOX5, ionomycin, 45 min, higher = more signal

Sequence of NADPH oxidase 5 (Homo sapiens) (Q96PH1 whole entry, looked up): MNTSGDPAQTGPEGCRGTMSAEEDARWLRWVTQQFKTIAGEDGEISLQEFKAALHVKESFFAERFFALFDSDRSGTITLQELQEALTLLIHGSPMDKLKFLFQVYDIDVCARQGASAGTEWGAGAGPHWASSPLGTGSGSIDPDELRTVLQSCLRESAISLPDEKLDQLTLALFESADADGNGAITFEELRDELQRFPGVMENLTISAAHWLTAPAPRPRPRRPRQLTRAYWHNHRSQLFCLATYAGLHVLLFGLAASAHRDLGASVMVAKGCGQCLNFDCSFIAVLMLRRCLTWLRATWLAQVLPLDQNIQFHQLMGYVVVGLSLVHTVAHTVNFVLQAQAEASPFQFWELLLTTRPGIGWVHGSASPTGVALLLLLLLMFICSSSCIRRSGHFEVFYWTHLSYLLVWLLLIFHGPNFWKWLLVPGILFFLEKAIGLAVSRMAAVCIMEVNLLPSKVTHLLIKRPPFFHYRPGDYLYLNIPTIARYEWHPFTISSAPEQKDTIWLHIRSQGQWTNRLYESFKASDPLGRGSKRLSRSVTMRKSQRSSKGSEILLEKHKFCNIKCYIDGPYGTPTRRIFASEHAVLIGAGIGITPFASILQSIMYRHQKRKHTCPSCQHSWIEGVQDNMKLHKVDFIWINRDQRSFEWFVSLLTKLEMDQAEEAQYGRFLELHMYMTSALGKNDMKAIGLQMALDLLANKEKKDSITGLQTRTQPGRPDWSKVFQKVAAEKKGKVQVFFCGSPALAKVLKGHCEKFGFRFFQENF

SMILES | z-score
CC1CC/C=C\[C@H]2OC34C=CCN(C(C)C)C(=O)[C@H]3N(C(C)CO)C(=O)[C@@H]4C2C(=O)O1 (some centres undefined) | 1.45
[N-]=[N+]=NCc1ccccc1C[C@]1(C(=O)N2CCCCC2)COC(c2ccc(OCCCO)cc2)=N1 | -1.38
O=C1NC(=O)C2C1C=CC(C(O)c1ccc(F)cc1)N2Nc1ccc(Cl)cc1Cl (centres undefined) | -3.23
O=C(NCC(F)(F)F)[C@@H]1c2ccccc2C(=O)N(Cc2cc(C(F)(F)F)cc(C(F)(F)F)c2)[C@H]1c1ccc(CO)cc1 | 1.11
C=CCNC(=O)[C@H]1[C@@H]2C(=O)O[C@@H](c3ccccc3)[C@@H](c3ccccc3)N2[C@@H](c2ccc(O)cc2)[C@]12C(=O)N(C(=O)OCCOC)c1ccc(C#Cc3ccc(OC)cc3)cc12 | 1.13
COCCOC(=O)N1C(=O)[C@@]2(c3cc(C#CCNC(N)=O)ccc31)[C@H](C(N)=O)[C@H]1C(=O)O[C@H](c3ccccc3)[C@H](c3ccccc3)N1[C@@H]2c1ccc(O)cc1 | 0.00933
CC(C)(C)OC(=O)CC[C@@]1(C(N)=O)N=C(c2ccc(OCCCO)cc2)O[C@@H]1c1ccccc1CN=[N+]=[N-] | 0.369
COC(=O)[C@@]1(Cc2ccc(F)cc2)[C@H]2c3cc(C(=O)N(C)C)n(CCF)c3C[C@H]2CN1C(=O)c1ccccc1 | -3.46
COc1ccc(C(=O)Nc2cccc(CN3C(=O)[C@]4(O[C@H](CC(=O)N(CCO)Cc5ccccc5)[C@@H]([Si](C)(C)c5ccc(OC)cc5)[C@@H]4C)c4ccccc43)c2)cc1 | 3.51
[N-]=[N+]=NCc1ccccc1C[C@@]1(C(=O)NCCN2CCOCC2)N=C(c2ccc(OCCCO)cc2)O[C@@H]1c1ccccc1 | 1.27
COC(=O)C1(CC(C)C)C=C2C(=C(C)C(=O)C2C)CN1 (centres undefined) | -2.83
COC(=O)C(CC#Cc1ccc2c(c1)[C@]1(C(=O)N2)[C@H](c2ccc(OCCO)cc2)N2[C@H](c3ccccc3)[C@H](c3ccccc3)OC(=O)[C@H]2[C@@H]1C(N)=O)C(=O)OC | 0.345
CCCN1C(=O)[C@@]2(c3ccc([N+](=O)[O-])cc3)CC(=O)N(C3CCCCC3)[C@@H]2c2ccc(CO)cc21 | -0.19
C=CCNC(=O)[C@H]1[C@@H]2C(=O)O[C@@H](c3ccccc3)[C@@H](c3ccccc3)N2[C@@H](c2ccc(OCCO)cc2)[C@]12C(=O)N(C(=O)OCCOC)c1ccc(C#CCC(C(=O)OC)C(=O)OC)cc12 | 0.621
C=CCOC(=O)[C@H]1[C@@H]2C(=O)O[C@@H](c3ccccc3)[C@@H](c3ccccc3)N2[C@@H](c2ccc(OCCOC(=O)[C@H]3C[C@H]4C(=O)NCC(=O)N4[C@H]3c3ccc(O)cc3)cc2)[C@]12C(=O)Nc1ccccc12 | 0.00131
COc1ccc(C(=O)Nc2ccc(CN3C(=O)[C@@]4(O[C@@H](CC(=O)N(CCO)Cc5ccccc5)[C@H]([Si](C)(C)c5ccc(OC)cc5)[C@H]4C)c4ccccc43)cc2)cc1 | 2.59
CCOC(=O)C1=CCC(c2ccncc2)N(S(=O)(=O)c2ccc(C)cc2)C1 (centres undefined) | 0.0402
O=C1O[C@H](c2ccccc2)[C@H](c2ccccc2)N2[C@H]1[C@@H](C(=O)O)[C@]1(C(=O)Nc3ccc(C#CC4(O)CCCCCC4)cc31)[C@H]2c1ccccc1OCCO | -1.32

SMILES | z-score
O=C1O[C@H](c2ccccc2)[C@H](c2ccccc2)N2[C@H]1[C@@H](C(=O)O)[C@]1(C(=O)Nc3ccccc31)[C@H]2c1ccc(OCCO)cc1 | 0.958
CCCCCCc1nc(-c2ccc(OC)nc2)c(C)c2c1[Si](C(C)C)(C(C)C)OC2 | -2.71
COC(=O)Cn1c(C(=O)N(C)C)cc2c1C[C@H]1CN(C(=O)c3ccccc3)[C@@](Cc3ccccc3)(C(=O)OC)[C@@H]21 | -0.11
COc1ccc([Si](C)(C)[C@H]2[C@H](CC(=O)N3CCC[C@H]3CO)O[C@@]3(C(=O)N(C)c4ccccc43)[C@@H]2C)cc1 | 1.86
C=CC[C@H](OC(=O)Nc1ccc(SC)cc1)c1ccc(O)c(F)c1 | -3.08
Cc1ccc(S(=O)(=O)N2[C@@H](c3ccccc3)C(C(=O)O)=CC[C@H]2c2ccc(F)cc2)cc1 | 0.953
COC(=O)C(CC#Cc1ccc2c(c1)[C@]1(C(=O)N2)[C@H](C(N)=O)[C@H]2C(=O)O[C@H](c3ccccc3)[C@H](c3ccccc3)N2[C@@H]1c1ccccc1OCCO)C(=O)OC | 0.904
O=C1OC[C@@H](c2ccccc2)n2cc(/C=C/c3ccccc3)cc21 | -0.408
CN1C(=O)C2C(C1=O)C1C=C(CCCO)C2C(C2CC2)N1C (centres undefined) | 0.53
COC(=O)[C@@]1(Cc2ccc(F)cc2)[C@H]2c3cc(C(=O)N(C)C)n(Cc4cccc5ccccc45)c3C[C@H]2CN1C(=O)c1ccccc1 | 0.592
C[N+](C)(C)CCCC[C@@H]1NC(=O)[C@H]2C[C@@H](C(=O)O)[C@@H](c3ccc(O)cc3)N2C1=O | -0.411
C=CCN1C(=O)[C@]2(O[C@H](CCO)[C@@H]([Si](C)(C)c3ccc(OC)cc3)[C@@H]2C)c2cc(N3C(=O)c4ccccc4Oc4ccccc43)ccc21 | -0.216
COc1cc2c(cc1OC)CN(C(=O)[C@@H]1[C@H]3C(=O)O[C@H](c4ccccc4)[C@H](c4ccccc4)N3[C@H](c3ccc(O)cc3)[C@@]13C(=O)Nc1ccc(C#CC4=CCCCC4)cc13)CC2 | -0.337
COc1ccc([Si](C)(C)[C@@H]2[C@@H](CC(=O)N3CCC[C@H]3CO)O[C@]3(C(=O)N(Cc4cccc(N5C(=O)c6cccc7cccc5c67)c4)c4ccccc43)[C@H]2C)cc1 | 2.84
O=C1O[C@@H](c2ccccc2)[C@@H](c2ccccc2)N2[C@@H](c3ccccc3OCCO)[C@]3(C(=O)Nc4ccc(C#CC5(O)CCCCCC5)cc43)[C@@H](C(=O)N3CCCCCCC3)[C@H]12 | 0.147
COc1ccc(NN2C(C(O)c3ccccc3)C=CC3C(=O)N(C4CCCCC4)C(=O)C32)cc1 (centres undefined) | -2.39
COC(=O)[C@@]1(Cc2ccc(F)cc2)[C@H]2c3cc(C(=O)N4CCCC4)n(C[C@H](O)CO)c3C[C@H]2CN1C(=O)c1ccccc1 | -2.49
